According to PubChem BioAssay AID1259240 (Keith Lab, Institute of Cancer Science, University of …, 2017):
Unmarked numbers belong to inactive results. Calls of active or inactive are those of the source. No stated cut-off is given here; in the data, active means fold change mostly below about -2 (no sharp cut-off); inactive means mostly above about -1.8.

Assay: TERT promoter activity modulators, primary screen, cell-based, luciferase reporter, human (AID 1259240)
Details: A2780 TERT promoter luciferase reporter, 16 h; at 20 µM, fold versus average of vehicle-only wells
Compound `CCOC(=O)N1CCN(c2c(NC3CCCCCC3)c(=O)c2=O)CC1` has a fold change of -1.07.
With `CCc1nc2ccccc2n1CC(O)COc1cccc(OC)c1` (stereo not given) the fold change was 1.45.
In the case of `COc1ccc2nc(C)c(C(=O)OCCN(C)C)cc2c1`, the fold change is reported as 1.5.
For `O=C(Cn1nc(C(F)F)cc1C1CC1)N1CCCC1`, the fold change was 1.2.
`CC(=O)N1CCC(N(C(=O)Nc2ccc(F)cc2)C2CCCC2)CC1` gave a fold change of -1.02.
With `CCCCNc1nc2c(c(=O)[nH]c(=O)n2C)n1CCO` the fold change was -1.67.
`FC(F)(F)c1ccc2c(c1)C1C=CCC1C(c1ccncc1)N2` (stereo not given) gave a fold change of -1.04.
With `CCC(=O)OCCNc1cc(N2CCCC2)c2noc3c2c1C(=O)c1ccccc1-3` the fold change was 2.08 (active).
`O=C(Cc1ccc(NC2=NC3CS(=O)(=O)CC3S2)cc1)N1CCN(c2ncccn2)CC1` (stereo not given) showed a fold change of 1.14.
For `Cc1ccc(S(=O)(=O)N2N=C(c3ccc(NS(C)(=O)=O)cc3)CC2c2ccco2)cc1` (stereo not given), the fold change was -1.45.
`O=C(Cn1ncc2c3ccccc3n(Cc3ccccc3)c2c1=O)N1CCOCC1` gave a fold change of -1.17.
`O=C(ON=C1CCCC1)c1sc2ccccc2c1Cl` showed a fold change of -1.7.
With `Cc1c(C(=O)N2CCOCC2)sc2nc3n(c(=O)c12)N=C(c1ccc(Cl)cc1)CS3` the fold change was 1.21.
`CCCCN1C(=O)/C(=c2\sc3nc(-c4cc(OC)c(OC)c(OC)c4)nn3c2=O)c2ccccc21` gave a fold change of -1.17.
`CN1CCc2c(sc3c2C(=O)NC(c2ccc(OC(=O)c4ccccc4Cl)cc2)N3)C1` (stereo not given) gave a fold change of -1.85.
With `COC(=O)CSc1nnc2c3c4c(sc3nc(C)n12)CCCC4` the fold change was -1.45.
In the case of `COCCN1C(=O)c2oc3ccc(F)cc3c(=O)c2C1c1cccc(O)c1` (stereo not given), the fold change is reported as -1.86.
Work on `Cc1ccc2c(c1)c(-c1ccccc1)nc1nncn12` yielded a fold change of 1.67.
In the case of `CC1(C)CC2CC(C)(CN2C(=O)CSc2nc(-c3ccco3)cc(C(F)(F)F)n2)C1` (stereo not given), the fold change is reported as -1.47.
With `O=[N+]([O-])c1c(Nc2ccc(Cl)cc2)n[nH]c1-c1nnco1` the fold change was -2.07 (active).
For `Cn1c(SCc2nc(-c3ccccc3)no2)nnc1-c1ccco1`, the fold change was -2.04 (active).
`CN(CC(=O)NCC1CCCO1)S(=O)(=O)c1ccc2c(c1)c(=O)n(C)c(=O)n2C` (stereo not given) gave a fold change of 1.06.
For `CN(C)S(=O)(=O)c1cccc(-c2cn3cccnc3n2)c1`, the fold change was -2.07 (active).
With `N#Cc1ccccc1Cn1c(=O)n(-c2ccc(CC(=O)NCc3ccco3)cc2)c(=O)c2sccc21` the fold change was -1.2.
With `O=c1/c(=C/c2c(F)cccc2Cl)sc2nc(-c3ccco3)nn12` the fold change was 1.03.
In the case of `CCS(=O)(=O)Nc1ccc(C2=NN(S(C)(=O)=O)C(c3ccco3)C2)cc1` (stereo not given), the fold change is reported as -1.18.
Compound `CCOC(=O)N1CCC(Nc2c(N3CCN(c4ccccc4)CC3)c(=O)c2=O)CC1` has a fold change of -1.05.
`COc1ccc(S(=O)(=O)c2cc3ccc(O)cc3oc2=O)cc1OC` gave a fold change of -1.34.
With `O=C(Cc1ccc(NC2=NC3CS(=O)(=O)CC3S2)cc1)N1CCc2ccccc2C1` (stereo not given) the fold change was 1.1.
Work on `c1ccc(Nc2c(-c3ccc(N4CCOCC4)cc3)nc3cnccn23)cc1` yielded a fold change of 1.08.
Compound `COc1ccc(/C=c2\sc3nc(-c4cc(OC)c(OC)c(OC)c4)nn3c2=O)c(OC)c1` has a fold change of -1.26.
Work on `CCc1ccc2nc(NC3=NCN(CCN4CCOCC4)CN3)nc(C)c2c1` yielded a fold change of -1.26.
Compound `Cn1c(=O)c2c(SCC(=O)Nc3ccc4c(c3)OCO4)nc(-c3ccco3)nc2n(C)c1=O` has a fold change of 1.03.
For `O=C1OC(Nc2ccc(F)cc2)c2ccccc21` (stereo not given), the fold change was -1.21.
For `COc1ccc(NC(=O)Nc2ccc3snnc3c2)cc1OC`, the fold change was 1.08.
In the case of `COc1ccccc1Nc1nc(N)nc(CN2CCN(C)CC2)n1`, the fold change is reported as -3.68 (active).
Compound `CC(C)C(NS(=O)(=O)c1ccc2c(c1)oc(=O)n2C)C(=O)Nc1ccc(F)c(F)c1` (stereo not given) has a fold change of -1.83.
Compound `O=C1c2cccnc2C(=O)N1CNc1ccccn1` has a fold change of -1.26.
`Cn1c(=O)c2c(SCC(=O)N3CCOCC3)nc(-c3ccco3)nc2n(C)c1=O` gave a fold change of 1.36.
`CC(=O)c1cccc(NC(=O)Nc2ccc3snnc3c2)c1` showed a fold change of -1.05.
